A selection: hits, their analogues and other compounds. The true share with any hit is near 19%.
IL1B secr inh: qHTS for Inhibitors of Inflammasome Signaling: IL-1-beta AlphaLISA Primary Screen | THP-1 LPS/ATP IL-1B secretion, AlphaLISA, 16 h; active compounds read low | activity change, % at 57.5 µM | hit rate 4.7% among 360,000 | AID 743279, 2014; in the data active = activity change below about -50%; inconclusive = mostly about -30% to -49%
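Secreted IL-1B measured by AlphaLISA bead assay after 16 h compound exposure of THP-1 cells; compounds (final up to 57.5 uM) added 1 h before LPS (250 ng/mL) and ATP (1.25 mM) stimulation; lower signal means less secretion.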
DT40 TDP1 no CPT: qHTS for Inhibitors of human tyrosyl-DNA phosphodiesterase 1 (TDP1): qHTS in cells in absence of CPT; DT40 Tdp1-/- hTDP1 cells, no CPT, ATP luminescence, 48 h; Potency, µM (top dose mostly 46.2 µM), actives largely listed as inhibitors; hit rate 15% among 420,000; note: nearly all actives have a fitted effect of over 55% in size
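Compound effects on proliferation are scored in DT40 Tdp1-/-;hTDP1 cells in the absence of CPT. ATP levels (CellTiter-Glo luminescence) are recorded after a ≥48 hr, 37 °C incubation.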
HT1080 IDH1KD tx: qHTS for induction of synthetic lethality in tumor cells producing 2HG: qHTS for the HT-1080-IDH1KD cell line. AID 686971, 2013. HT-1080 IDH1 knockdown viability, ATP luminescence, 48 h. hit rate 2% among 360,000. Potency, µM (titrated, usually from 46.1 µM), actives largely listed as cytotoxic
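Luminescent ATP read-out (CellTiter-Glo, 10 min at room temperature) after 48 h compound exposure at 37 °C gave viability of IDH1-knockdown HT-1080 cells. Activity was normalised to DMSO and cell-free wells, then fitted as concentration-response curves.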
ELG1 DNA repair: qHTS screen for small molecules that inhibit ELG1-dependent DNA repair in human embryonic kidney (HEK293T) cells expressing luciferase-tagged ELG1 | hit rate 2.3% among 330,000 | HEK293T ELG1-luciferase reporter, luminescence, 16 h; DNA damage induced by 5-fluorouridine | Potency, µM (doses to about 46.1 µM), actives largely listed as inhibitors | AID 504467, 2011; note: nearly all actives have a fitted effect of over 55% in size
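Cells (2,000 per well) received 5-fluorouridine plus test compound or DMSO and were incubated 16 hr at 37 °C, 5% CO2. Luciferase activity was read by luminescence 30 min after ONE-Glo addition; signal suppression marked inhibition of damage-induced ELG1 function.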
DT40 TDP1 CPT: qHTS for Inhibitors of human tyrosyl-DNA phosphodiesterase 1 (TDP1): qHTS in cells in presence of CPT; chicken DT40 Tdp1-/-;hTDP1 cells + 20 nM CPT, ATP luminescence, 48 h; Potency, µM (series often up to 46.2 µM), most hits filed as inhibitors; hit rate 12% among 420,000; note: nearly all actives have a fitted effect of over 55% in size
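Cell growth measured by CellTiter-Glo luminescence after a minimum 48 h, 37 C compound exposure with 20 nM CPT in Tdp1-knockout DT40 cells stably expressing hTDP1, seeded 400/well; qHTS titration format.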
HT1080NT lethal: qHTS for induction of synthetic lethality in tumor cells producing 2HG: qHTS for the HT-1080-NT fibrosarcoma cell line. Potency, µM (highest dose often 46.1 µM), most hits filed as cytotoxic. HT-1080-NT fibrosarcoma viability, CellTiter-Glo ATP luminescence, 48 h. AID 686970, 2013. hit rate 1.6% among 360,000;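 note: NT is the 2HG producing partner of a matched IDH1 knockdown line; nearly all actives have a fitted effect of over 55% in size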
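Viability of the 2HG-overproducing fibrosarcoma line after 48 hours of compound exposure at 37 degrees C was determined by luminescence with CellTiter-Glo, and concentration-effect curves were then fitted and categorized.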
Of the large screens only hits and unclear results are named; the others gave an inactive call. Unless noted, calls come from the whole dose curve; as a rule, active = well fitted curve in the direction sought with a large enough effect; inconclusive = small, poorly fitted or top-dose-only effect, or another doubt; inactive = no such curve, though single readings can be large; an effect the other way counts as inactive or inconclusive.

CCOC(=O)N1CCC(NC(=O)c2cnn(-c3ccc(C)cc3C)c2C2CCN(C(=O)OC(C)(C)C)CC2)CC1	none (no result: IL1B secr inh, HT1080 IDH1KD tx, ELG1 DNA repair, HT1080NT lethal)
COc1cccc(-c2noc(C3CCCN(C(=O)Cc4ccccc4)C3)n2)c1 (configuration not stated)	DT40 TDP1 no CPT 18.4µM, ELG1 DNA repair inconclusive, DT40 TDP1 CPT 18.4µM
CCOC(=O)[C@]12CCCC=C1N(Cc1ccco1)C(=O)[C@H](CC(=O)N1CCCCC1)C2	DT40 TDP1 no CPT inconclusive, DT40 TDP1 CPT inconclusive (no result: ELG1 DNA repair)
NC(=S)N/N=C/c1ccc(-c2cc(Cl)c(Cl)cc2Cl)o1	DT40 TDP1 no CPT 4.6µM, HT1080 IDH1KD tx inconclusive, DT40 TDP1 CPT 3.7µM, HT1080NT lethal inconclusive
O=C(CSc1oc(-c2cccs2)nc1S(=O)(=O)c1ccccc1)Nc1ccc(F)cc1	DT40 TDP1 no CPT inconclusive, DT40 TDP1 CPT 16.4µM (no result: IL1B secr inh, HT1080 IDH1KD tx, ELG1 DNA repair, HT1080NT lethal)
COc1ccc(CNC(=O)c2ccc(Cl)c(S(=O)(=O)N3CCOCC3)c2)cc1OC	DT40 TDP1 no CPT 7.3µM, ELG1 DNA repair inconclusive, DT40 TDP1 CPT 9.2µM
COC(=O)c1c(-c2cccs2)csc1NC(=O)c1ccc(Cl)cc1	DT40 TDP1 CPT 16µM (no result: IL1B secr inh, HT1080 IDH1KD tx, ELG1 DNA repair, HT1080NT lethal)
CCn1c(SCC(=O)NCCc2ccccc2)nc2sc3c(c2c1=O)CCN(C)C3	DT40 TDP1 no CPT inconclusive, ELG1 DNA repair inconclusive, DT40 TDP1 CPT inconclusive
COc1cc2ccccc2cc1C(=O)NC(=S)Nc1nnn(C)n1	DT40 TDP1 no CPT 16µM, DT40 TDP1 CPT 23µM
COc1cccc(OCc2nc3ncc(Br)cc3[nH]2)c1	DT40 TDP1 no CPT 2.9µM, HT1080 IDH1KD tx inconclusive, ELG1 DNA repair inconclusive, DT40 TDP1 CPT 4.1µM, HT1080NT lethal 2.2µM
COc1ccc(N2CCC(CNC(=O)Nc3ccc(Cl)cc3)C2)cc1 (configuration not stated)	DT40 TDP1 no CPT 18.4µM, ELG1 DNA repair inconclusive, DT40 TDP1 CPT inconclusive
CCN(CC)CCNC(=O)c1cn(CC)c2ccc(S(=O)(=O)N3CCc4ccccc4C3)cc2c1=O	DT40 TDP1 no CPT inconclusive, DT40 TDP1 CPT inconclusive
O=C(/C=C/c1ccccc1)c1cccs1	DT40 TDP1 no CPT 9.4µM, DT40 TDP1 CPT 6.7µM (no result: IL1B secr inh, HT1080 IDH1KD tx, ELG1 DNA repair, HT1080NT lethal)
Cc1ccc(C2CC(C(F)(F)F)n3nc(C(=O)NCc4ccco4)cc3N2)cc1 (configuration not stated)	none
N#Cc1c(C(F)(F)F)cc(=O)n2c1[nH]c1ccccc12	IL1B secr inh -73.6, DT40 TDP1 no CPT 14.6µM, HT1080 IDH1KD tx 25.9µM, DT40 TDP1 CPT 13µM, HT1080NT lethal 4.61µM
COc1cccc(CN2CCCN(CC(=O)Nc3ccc4c(c3)OCCO4)S2(=O)=O)c1	none (no result: IL1B secr inh, HT1080 IDH1KD tx, ELG1 DNA repair, HT1080NT lethal)
CC(C)(C)NC(=O)C(c1ccsc1)N(CCc1ccccc1)C(=O)Cn1nnc2ccccc21 (configuration not stated)	ELG1 DNA repair inconclusive, DT40 TDP1 CPT inconclusive
CCCN(CC(=O)Nc1ccccc1C)C(=O)c1cnc(C)cn1	none (no result: ELG1 DNA repair)
CN(C(=O)COC(=O)c1ccc(S(=O)(=O)N2CCCCCC2)cc1)c1ccccc1	none (no result: ELG1 DNA repair)
COc1ccc(C2c3ccc4ccccc4c3Oc3ncn(CCN(C)C)c(=N)c32)cc1 (configuration not stated)	IL1B secr inh -98, DT40 TDP1 no CPT 21µM, HT1080 IDH1KD tx inconclusive, DT40 TDP1 CPT inconclusive, HT1080NT lethal inconclusive
COc1cc2cc(C(=O)N3CCOCC3)cc(-c3ccc(C)cc3)c2cc1OC	IL1B secr inh inconclusive, HT1080 IDH1KD tx inconclusive, ELG1 DNA repair 15µM, HT1080NT lethal inconclusive
O=C(NCCn1cc(SCc2ccccc2)c2ccccc21)c1cccs1	DT40 TDP1 no CPT 7.3µM, DT40 TDP1 CPT 15µM (no result: IL1B secr inh, HT1080 IDH1KD tx, ELG1 DNA repair, HT1080NT lethal)
O=C(CSc1nc(N2CCOCC2)nc(N2CCOCC2)n1)Nc1ccc([N+](=O)[O-])cc1	DT40 TDP1 no CPT inconclusive, ELG1 DNA repair 16µM, DT40 TDP1 CPT inconclusive
CCOC(=O)Cc1nn(C)c(=O)c2ccccc12	DT40 TDP1 no CPT inconclusive, DT40 TDP1 CPT inconclusive
CC1(C)CC2CC(C)(CN2C(=O)COC(=O)c2ccc(Cl)c(N)c2)C1 (configuration not stated)	DT40 TDP1 no CPT inconclusive, HT1080 IDH1KD tx inconclusive
CCc1c(C)sc2nc(C(C)C)nc(SCC(=O)N3CCc4ccccc4C3)c12	IL1B secr inh -67, DT40 TDP1 no CPT 21µM, DT40 TDP1 CPT inconclusive
O=[N+]([O-])c1cccc(-c2ccc(/C=N/NC(=S)Nc3cccc(F)c3)o2)c1	DT40 TDP1 no CPT 18µM, ELG1 DNA repair inconclusive, HT1080NT lethal inconclusive
CC(C)(C)n1nnnc1C(c1cccnc1)N1CCN(c2ccccc2F)CC1 (configuration not stated)	none
COC(=O)c1cc2sc(Cl)cc2n1Cc1c(C)cc(C)cc1C	none (no result: IL1B secr inh, HT1080 IDH1KD tx, ELG1 DNA repair, HT1080NT lethal)
COc1ccc(-c2cc(C(=O)N3CCOCC3)c3ccccc3n2)cc1OC	none
